Source: PubChem BioAssay
Rows were chosen to be rich in hits. Some 3.5% of all compounds tested hit in one or more screens of this group.
FBW7 activator – human FBW7 E3 ligase activation, primary screen | hit rate 0.13% among 650,000 | AID 1259310 | AlphaScreen FBW7–phospho-cyclin E peptide binding, activator screen | Q969H0 | normalized activity (activation), % at 26.1 µM; in the data active = normalized activity above about 1.9%;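 note: purified mutant Fbw7 with reduced substrate affinity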
GPR151 ag – activators of human GPR151 | Q8TDV0 | hit rate 1% among 650,000 | PathHunter beta-arrestin GPR151 cells, luminescence | activation, % at 11.2 µM; in the data active = activation above about 4.9%;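 note: 0% = median of compound wells and 100% = cells with positive control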
MITF primary – blocks human microphthalmia-associated transcription factor. O75030. AlphaScreen MITF homodimerization, bead proximity signal. inhibition, % at 2.6 µM. hit rate 0.91% among 650,000; in the data active = inhibition above about 50%;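 note: 0% = vehicle wells with protein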
Target sequence (O75030 whole entry, looked up): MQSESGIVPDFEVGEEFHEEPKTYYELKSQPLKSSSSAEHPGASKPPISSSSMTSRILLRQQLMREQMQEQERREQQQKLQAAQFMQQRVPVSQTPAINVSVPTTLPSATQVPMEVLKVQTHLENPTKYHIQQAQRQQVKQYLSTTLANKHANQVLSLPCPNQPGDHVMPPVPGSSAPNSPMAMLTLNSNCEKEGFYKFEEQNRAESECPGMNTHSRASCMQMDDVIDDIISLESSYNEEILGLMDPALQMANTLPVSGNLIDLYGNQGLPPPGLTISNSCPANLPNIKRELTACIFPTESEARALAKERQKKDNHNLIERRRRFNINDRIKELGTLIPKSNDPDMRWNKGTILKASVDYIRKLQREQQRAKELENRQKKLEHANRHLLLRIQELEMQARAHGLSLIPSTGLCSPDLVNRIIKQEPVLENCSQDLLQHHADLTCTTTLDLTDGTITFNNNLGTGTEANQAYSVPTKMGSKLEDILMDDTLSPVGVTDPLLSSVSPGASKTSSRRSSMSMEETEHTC
TEAD-YAP inh – TEAD-YAP interaction inhibition; HEK-TIYL cells, TEAD-Gal4/YAP UAS-luciferase luminescence; inhibition, % at 9.12 µM; hit rate 1.4% among 640,000; AID 1259422; in the data active = inhibition above about 32%;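 note: 0% = median of test compound wells and 100% = reference inhibitor wells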
MITF confirm – confirmation of human MITF inhibitors; shares compounds with MITF primary; AlphaScreen MITF homodimerization, biotin/His-MITF beads; inhibition, % at 2.6 µM; hit rate 16% among 4,700;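 active = inhibition above a cutoff derived from the DMSO control wells, cut at about 28% in these data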;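 note: 0% = MITF dimer wells with DMSO only; inhibitors lower the bead chemiluminescence by keeping MITF from dimerizing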
AlphaScreen intf2 – optically interferes with AlphaScreen signal | inhibition, % at 2.6 µM | hit rate 7.6% among 4,700 | LysRS AlphaScreen counterscreen, signal interference, triplicate | AID 1259376 | shares compounds with MITF primary;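 active = inhibition above a cutoff derived from the DMSO control wells, cut at about 30% in these data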
An asterisk follows results filed as active; nt = no result shown.

SMILES | FBW7 activator | GPR151 ag | MITF primary | TEAD-YAP inh | MITF confirm | AlphaScreen intf2
COc1ccc(NC(=O)CC2(c3ccccc3)C(=O)c3ccccc3C2=O)cc1 | 0 | 3 | 4 | -2 | nt | nt
NCCNCCOCCOc1cccc(Cl)c1Cl | 0 | -1 | 51* | 1 | 10 | 22
CC1=C(C(=O)Nc2ccccc2C)C(c2ccccc2)NC(=O)N1C (stereo not drawn) | 0 | 1 | 3 | -1 | nt | nt
CCc1ccc(OCCCCCn2ccnc2)cc1 | 0 | 0 | 53* | 6 | -5 | -2
O=S(=O)(NCCN1CCN(c2ccccc2F)CC1)c1ccccc1Cl | 0 | 2 | 72* | -5 | 2 | -4
c1ccc(C(CN2CCOCC2)c2ccccc2)cc1 | 0 | -1 | 57* | -8 | -9 | 2
CCOc1ccc(C(=O)Nc2nc3ccc(OC)cc3s2)cc1Cl | 0 | -1 | 8 | 7 | nt | nt
Cc1ccccc1NC(=O)N1CCN(CC(=O)c2ccco2)CC1 | 0 | -1 | 54* | -11 | 10 | 22
COCCNC(=S)NNC(=O)c1cc(Cl)ccc1OC | 0 | -1 | 63* | -6 | 12 | 14
N#Cc1ccc(OCC(O)CNCCCN2CCCC2=O)cc1 (stereo not drawn) | 0 | -1 | 51* | -3 | -4 | 7
Cc1cccc(OCC(=O)NCCc2ccc(N3CCCC3)cc2)c1 | -1 | 0 | 53* | 2 | -2 | -1
CN1CCC(N(C)Cc2cccc(Cl)c2Cl)CC1 | 0 | 2 | 12 | 0 | nt | nt
O=C(/C=C\Nc1ccc2c(c1)OCO2)c1ccc2ccccc2c1 | 1 | -1 | 8 | -7 | nt | nt
Cc1ccc(S(=O)(=O)NC2(C(F)(F)F)NC(=O)N(c3ccc(Cl)cc3)C2=O)cc1 (stereo not drawn) | 0 | 0 | -1 | -5 | nt | nt
COc1ccccc1N1CCN(c2ncc(C(=O)N3CCCC3)c3ccccc23)CC1 | 0 | 0 | 3 | 6 | nt | nt
COc1ccc(C2CCN(Cc3cccnc3)CC2)cc1 | 0 | 0 | 64* | 2 | 10 | 9
COc1ccccc1NC(=O)CC(NCc1ccccn1)C(=O)O (stereo not drawn) | 0 | 1 | 100* | -6 | 106* | 100*
Cn1c(-c2ccc(F)cc2)cnc1NCc1cccc([N+](=O)[O-])c1 | 0 | 0 | 59* | -2 | -4 | -5
COc1cc(OC)c(OC)cc1/C=N/Nc1ccccn1 | 0 | -1 | 5 | 15 | nt | nt
c1coc(CNCCOc2ccc3ccccc3c2)c1 | 0 | -1 | 87* | -10 | 16 | 26
O=C1OC(CC(=O)N2CCCC(c3ncncc3-c3ccncc3)C2)c2ccccc21 (stereo not drawn) | 0 | -1 | 2 | -11 | nt | nt
Cc1cc(Br)ccc1NCc1ccccn1 | 0 | 0 | 67* | -12 | -4 | 8
O=C(CNC1CCCCC1)Nc1c2c(nc3c1CCC3)CCCC2 | 0 | 0 | 74* | 3 | -12 | -3
CCCS(=O)(=O)N1CCN(Cc2ccc3c(c2)OCO3)CC1 | 0 | -1 | 53* | -6 | 10 | 18
CN(CCc1ccccn1)Cc1ccccc1[N+](=O)[O-] | 0 | 0 | 57* | 1 | 11 | 1
SMILES | FBW7 activator | GPR151 ag | MITF primary | TEAD-YAP inh | MITF confirm | AlphaScreen intf2
COc1cc(C(=O)OCC(=O)Nc2ncc(Cl)cc2Cl)c([N+](=O)[O-])cc1OC | 0 | -2 | 15 | 5 | nt | nt
CSc1ccc(Cc2nnc(NC(=O)C34CC5CC(CC(C5)C3)C4)o2)cc1 | 0 | -1 | 52* | 11 | -9 | 19
COc1ccc2c(C)cc(N3CCCN(C)CC3)nc2c1 | 0 | 1 | 62* | 8 | -2 | -3
O=C(c1ccc(-c2ccccc2)cc1)N1CCN(Cc2cccnc2)CC1 | 0 | 1 | 68* | -10 | 19 | 15
CCS(=O)(=O)N1CCN(C(C)CCc2ccccc2)CC1 (stereo not drawn) | 0 | 1 | 51* | 18 | 6 | 12
COc1ccccc1CN(C)CCc1ccccn1 | 1 | -1 | 67* | 7 | -7 | -3
COc1ccc(OC)c(Cc2nnc(CCC(=O)NCCc3nc(C)c(C)s3)o2)c1 | 0 | -1 | 11 | -9 | nt | nt
COc1ccc(CN2CCN(C(=O)c3ccco3)CC2)cc1Br | 0 | -1 | 53* | -3 | 3 | 13
Cc1ccc(OCC(=O)Nc2cccc(NC(=O)c3cccs3)c2)cc1 | 0 | 0 | -2 | -14 | nt | nt
CCN1CCN(CC(=O)Nc2ccc(F)cc2)CC1 | 0 | 0 | 83* | -1 | 17 | 21
Nc1nc(Nc2ccccc2)cc(Nc2ccc(N3CCOCC3)cc2)n1 | 0 | -2 | 5 | 15 | nt | nt
O=C(c1ccccc1)N1CCN(CC(O)COCc2ccccc2)CC1 (stereo not drawn) | 0 | 0 | 56* | -5 | 11 | 10
COc1ccc(CN2CCN(Cc3cccc(OC)c3OC)CC2)cc1 | 0 | -1 | 75* | -6 | 9 | 12
CCN(c1ccccc1)c1c([N+](=O)[O-])ccc2nonc12 | 0 | 0 | 66* | -2 | 59* | 55*
C=CCn1c(C)cc(C(=O)COc2ccc(C)nc2[N+](=O)[O-])c1C | 0 | 2 | -6 | 30 | nt | nt
CCN(CC)c1ccc(/C=N/Nc2nn[nH]n2)c(O)c1 | 0 | 0 | -12 | -3 | nt | nt
COc1ccccc1CN1CCN(C2CCCCC2)CC1 | 0 | -1 | 70* | -1 | -5 | -4
O=[N+]([O-])c1c(N2CCCCCC2)ncnc1N1CCCCCC1 | 0 | 2 | 21 | 3 | nt | nt
O=C(O)c1ccc2c(c1)C(=O)N(c1ccc(N3CCOCC3)c(C(=O)O)c1)C2=O | 0 | 1 | -5 | 2 | nt | nt
COc1ccc(Br)cc1CN1CCN(Cc2cccn2C)CC1 | 0 | 1 | 67* | 1 | 19 | 16
Cc1cc(OCCN2CCCCCC2)ccc1[N+](=O)[O-] | 0 | -1 | 20 | -4 | nt | nt
Clc1ccc(N2CCN(Cc3cccnc3)CC2)cc1 | 0 | 0 | 52* | -3 | -2 | 8
COc1cc(NS(=O)(=O)c2ccccc2)c(OC)cc1Cl | 0 | 1 | -4 | 3 | nt | nt
C=CCOc1cccc(C(Nc2cc(C)ccn2)c2ccc3ccc(C)nc3c2O)c1 (stereo not drawn) | 0 | -1 | -60 | 17 | nt | nt
CC(=O)N1CCN(Cc2ccc(Br)s2)CC1 | 0 | -2 | -11 | 4 | nt | nt
